In ChEMBL document CHEMBL3988442, “University of Dundee, Small-Polar-MMV Screening Library” (2021):
For some assays here: Entries with a potency or affinity are not part of this list.

Experiments:
Design in all cases: scale not given: direction of the effect not stated beside the values
[1] = target: Protein translocase subunit SecA (Escherichia coli (strain K12)) (UniProt P10408); assay: Assay to Identify E. coli SecA ATPase Inhibitors; type: functional; conditions: 30 µM
[2] = target: T1, Ubiquitin-activating enzyme e1, putative (Leishmania donovani (strain BPK282A1)) (UniProt E9BSI1); assay: Leishmania donovani Ubiquitin Activating Enzyme (LdE1); type: functional; conditions: 30 µM
T1 sequence (whole entry): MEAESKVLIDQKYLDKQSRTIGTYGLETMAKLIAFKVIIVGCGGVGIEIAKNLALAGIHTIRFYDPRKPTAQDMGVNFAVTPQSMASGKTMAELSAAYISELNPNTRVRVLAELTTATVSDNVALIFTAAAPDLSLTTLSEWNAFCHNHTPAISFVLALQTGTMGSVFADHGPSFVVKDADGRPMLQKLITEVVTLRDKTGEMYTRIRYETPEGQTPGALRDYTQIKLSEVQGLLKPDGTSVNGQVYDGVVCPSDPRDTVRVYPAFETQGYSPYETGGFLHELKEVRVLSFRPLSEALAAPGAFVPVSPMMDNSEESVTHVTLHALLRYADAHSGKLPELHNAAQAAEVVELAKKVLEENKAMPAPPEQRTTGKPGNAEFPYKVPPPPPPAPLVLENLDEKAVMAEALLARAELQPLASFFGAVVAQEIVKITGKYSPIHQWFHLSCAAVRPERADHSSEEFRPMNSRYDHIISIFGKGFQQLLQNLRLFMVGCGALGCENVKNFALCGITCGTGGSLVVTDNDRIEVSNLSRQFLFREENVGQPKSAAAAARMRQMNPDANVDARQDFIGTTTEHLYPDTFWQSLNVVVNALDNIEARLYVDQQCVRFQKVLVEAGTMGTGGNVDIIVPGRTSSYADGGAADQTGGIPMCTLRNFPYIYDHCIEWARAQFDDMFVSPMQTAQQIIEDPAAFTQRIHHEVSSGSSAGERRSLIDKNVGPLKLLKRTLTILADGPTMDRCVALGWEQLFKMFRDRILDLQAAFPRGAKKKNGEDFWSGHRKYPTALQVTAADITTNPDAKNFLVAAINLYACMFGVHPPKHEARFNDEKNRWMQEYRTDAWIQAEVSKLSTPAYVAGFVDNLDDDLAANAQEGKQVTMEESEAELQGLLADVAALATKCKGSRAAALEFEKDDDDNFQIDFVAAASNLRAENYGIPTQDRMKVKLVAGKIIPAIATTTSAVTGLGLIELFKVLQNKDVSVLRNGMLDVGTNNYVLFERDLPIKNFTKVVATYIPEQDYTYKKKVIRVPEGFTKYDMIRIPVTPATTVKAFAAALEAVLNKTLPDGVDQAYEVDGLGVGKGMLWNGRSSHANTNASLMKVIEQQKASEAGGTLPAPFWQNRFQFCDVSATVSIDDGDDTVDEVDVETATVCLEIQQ

[3] = target: AMP-activated protein kinase, AMPK (Homo sapiens) (UniProt P54646+O43741+P54619+Q9UGJ0+Q9Y478+Q13131+Q9UGI9); assay: AMP-dependent Kinase enzyme assay. An in vitro enzyme assay that detects ADP turnover that is directly proportional to AMPK activity. This uses naive AMPK that is activated during the assay with MK-8722; type: functional; conditions: 30 µM
[4] = target: Sialic acid-binding Ig-like lectin 9 (Homo sapiens) (UniProt Q9Y336); assay: Hs-Siglec9 ALPHAscreen SOP 20170721; conditions: 10 µM
Sequence of Sialic acid-binding Ig-like lectin 9 (Homo sapiens) (Q9Y336 whole entry): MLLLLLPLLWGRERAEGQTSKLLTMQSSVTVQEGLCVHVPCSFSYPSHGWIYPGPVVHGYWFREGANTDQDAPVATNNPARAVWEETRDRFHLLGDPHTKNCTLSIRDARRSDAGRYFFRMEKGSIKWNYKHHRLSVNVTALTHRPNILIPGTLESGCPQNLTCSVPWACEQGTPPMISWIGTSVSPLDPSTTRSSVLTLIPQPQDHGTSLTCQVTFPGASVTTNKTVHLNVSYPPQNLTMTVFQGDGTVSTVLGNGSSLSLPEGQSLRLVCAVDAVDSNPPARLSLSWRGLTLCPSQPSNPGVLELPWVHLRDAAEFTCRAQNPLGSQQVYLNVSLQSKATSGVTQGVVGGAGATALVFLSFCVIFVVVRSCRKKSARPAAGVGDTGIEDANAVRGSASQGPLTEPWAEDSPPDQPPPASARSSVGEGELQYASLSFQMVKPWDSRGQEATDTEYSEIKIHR

[5] = system: Trypanosoma cruzi; assay: Trypanosoma cruzi phosphomannomutase and mannose-1-phosphate guanylyltransferase assay; type: functional; conditions: 10 µM
[6] = target: T2, Arginase-2, mitochondrial (Homo sapiens) (UniProt P78540); assay: in vitro enzyme assay to detect the production of urea directly proportional to the activity of Arginase II; type: functional; conditions: 33.3 µM; also: in the data most compounds retested in dose-response had high values
T2 sequence (whole entry): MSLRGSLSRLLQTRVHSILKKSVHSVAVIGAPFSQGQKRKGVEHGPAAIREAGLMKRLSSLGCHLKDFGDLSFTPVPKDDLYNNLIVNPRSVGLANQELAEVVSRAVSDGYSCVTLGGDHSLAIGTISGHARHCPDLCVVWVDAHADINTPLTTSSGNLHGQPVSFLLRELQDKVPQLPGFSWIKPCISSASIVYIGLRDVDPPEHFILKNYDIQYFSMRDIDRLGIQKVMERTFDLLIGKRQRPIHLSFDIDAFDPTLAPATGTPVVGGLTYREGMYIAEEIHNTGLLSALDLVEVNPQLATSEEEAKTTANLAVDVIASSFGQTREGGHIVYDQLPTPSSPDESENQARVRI

[7] = target: T3, Proteasome subunit beta (Trypanosoma cruzi) (UniProt O96673); assay: Trypanosoma cruzi proteasome chymotrypsin-like activity (TcProtChymo) assay.; also: in the data most compounds retested in dose-response had high values; type: functional; conditions: 9.37 µM
T3 sequence (whole entry): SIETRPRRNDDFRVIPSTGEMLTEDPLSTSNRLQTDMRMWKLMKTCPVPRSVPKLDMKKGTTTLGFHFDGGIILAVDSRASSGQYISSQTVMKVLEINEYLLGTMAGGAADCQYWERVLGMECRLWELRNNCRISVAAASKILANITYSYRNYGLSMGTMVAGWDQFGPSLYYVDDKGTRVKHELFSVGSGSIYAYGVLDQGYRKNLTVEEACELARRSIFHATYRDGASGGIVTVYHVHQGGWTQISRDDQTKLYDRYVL

[8] = species: Homo sapiens; assay: To identify inhibition of the IFN signalling (Jak-Stat) pathway via expression of an eGFP reporter gene under the control of an IFN-stimulated response element (ISRE) containing MxA promoter.; type: functional; conditions: 30 µM
[9] = target: T4, Tyrosyl-tRNA synthetase, putative (Trypanosoma cruzi (strain CL Brener)) (UniProt Q4DSP6); assay: Trypanosoma cruzi tyrosyl tRNA synthetase (TcYRS) _High Tyrosine SOP; type: functional; conditions: 30 µM; also: in the data most compounds retested in dose-response had high values
T4 sequence (whole entry): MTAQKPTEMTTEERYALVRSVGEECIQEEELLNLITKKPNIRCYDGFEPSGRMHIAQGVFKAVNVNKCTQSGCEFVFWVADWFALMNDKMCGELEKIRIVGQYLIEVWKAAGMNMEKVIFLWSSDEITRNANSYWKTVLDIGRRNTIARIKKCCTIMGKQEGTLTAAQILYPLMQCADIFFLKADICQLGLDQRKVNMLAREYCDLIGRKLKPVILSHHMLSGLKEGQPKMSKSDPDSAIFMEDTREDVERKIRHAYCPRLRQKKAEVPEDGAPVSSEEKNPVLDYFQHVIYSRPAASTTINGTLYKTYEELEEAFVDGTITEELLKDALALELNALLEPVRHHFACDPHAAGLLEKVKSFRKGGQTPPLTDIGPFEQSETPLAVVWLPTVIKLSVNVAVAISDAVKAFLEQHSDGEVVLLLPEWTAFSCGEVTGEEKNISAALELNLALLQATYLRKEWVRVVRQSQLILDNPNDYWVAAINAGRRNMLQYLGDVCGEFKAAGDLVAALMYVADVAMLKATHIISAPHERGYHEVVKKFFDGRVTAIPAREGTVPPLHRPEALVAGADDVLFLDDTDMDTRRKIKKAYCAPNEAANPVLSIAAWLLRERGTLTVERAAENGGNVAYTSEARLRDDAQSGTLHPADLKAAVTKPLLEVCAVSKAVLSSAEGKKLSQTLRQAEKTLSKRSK

[10] = target: T4, Tyrosyl-tRNA synthetase, putative (Trypanosoma cruzi (strain CL Brener)); assay: Trypanosoma cruzi tyrosyl tRNA synthetase (TcYRS) SOP; type: functional; conditions: 30 µM
[11] = target: Chromo domain-containing protein 1 (Saccharomyces cerevisiae (strain ATCC 204508 / S288c) (Baker's yeast)) (UniProt P32657); assay: ScCHD-1 Enzyme Inhibition Assay; type: functional; conditions: 30 µM; also: in the data most compounds retested in dose-response had high values
Sequence of Chromo domain-containing protein 1 (Saccharomyces cerevisiae (strain ATCC 204508 / S288c) (Baker's yeast)) (P32657 whole entry, the tested form may be a part): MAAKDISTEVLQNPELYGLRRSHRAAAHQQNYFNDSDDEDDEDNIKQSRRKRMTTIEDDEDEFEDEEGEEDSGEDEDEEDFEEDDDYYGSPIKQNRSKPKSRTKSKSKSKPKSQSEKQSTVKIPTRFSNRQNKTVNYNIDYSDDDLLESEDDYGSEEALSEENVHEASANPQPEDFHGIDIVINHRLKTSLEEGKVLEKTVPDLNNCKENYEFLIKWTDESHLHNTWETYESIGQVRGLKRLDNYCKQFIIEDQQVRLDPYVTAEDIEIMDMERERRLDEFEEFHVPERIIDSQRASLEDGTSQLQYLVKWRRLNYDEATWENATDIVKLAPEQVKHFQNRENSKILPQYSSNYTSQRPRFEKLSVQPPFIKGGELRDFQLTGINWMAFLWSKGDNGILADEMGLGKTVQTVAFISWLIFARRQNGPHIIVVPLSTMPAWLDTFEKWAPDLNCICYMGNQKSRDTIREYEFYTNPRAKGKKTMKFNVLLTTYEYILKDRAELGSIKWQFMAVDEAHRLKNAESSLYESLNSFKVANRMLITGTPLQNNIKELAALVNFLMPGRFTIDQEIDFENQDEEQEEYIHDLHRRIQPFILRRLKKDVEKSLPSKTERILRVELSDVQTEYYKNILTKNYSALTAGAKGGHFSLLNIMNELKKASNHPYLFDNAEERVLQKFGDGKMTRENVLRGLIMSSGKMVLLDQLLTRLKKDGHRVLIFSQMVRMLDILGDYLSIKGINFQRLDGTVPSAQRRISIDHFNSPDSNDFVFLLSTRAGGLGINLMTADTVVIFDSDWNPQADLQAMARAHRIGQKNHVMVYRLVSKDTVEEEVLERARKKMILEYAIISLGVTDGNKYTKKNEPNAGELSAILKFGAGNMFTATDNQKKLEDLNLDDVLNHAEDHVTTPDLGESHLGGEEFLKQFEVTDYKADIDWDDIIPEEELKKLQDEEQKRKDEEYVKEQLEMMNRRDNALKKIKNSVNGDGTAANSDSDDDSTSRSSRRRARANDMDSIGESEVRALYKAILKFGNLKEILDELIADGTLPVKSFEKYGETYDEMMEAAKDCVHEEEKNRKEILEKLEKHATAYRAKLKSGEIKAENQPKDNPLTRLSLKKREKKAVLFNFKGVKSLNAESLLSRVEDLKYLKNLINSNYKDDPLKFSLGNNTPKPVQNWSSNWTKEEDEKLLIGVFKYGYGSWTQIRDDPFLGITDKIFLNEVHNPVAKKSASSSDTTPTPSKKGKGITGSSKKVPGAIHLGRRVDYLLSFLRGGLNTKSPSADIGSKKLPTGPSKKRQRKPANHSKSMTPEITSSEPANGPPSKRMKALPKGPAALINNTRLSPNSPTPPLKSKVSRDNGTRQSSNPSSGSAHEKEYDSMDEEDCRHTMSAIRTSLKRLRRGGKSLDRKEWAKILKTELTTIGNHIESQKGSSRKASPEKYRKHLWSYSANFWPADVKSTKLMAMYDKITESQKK

Sequence of Protein translocase subunit SecA (Escherichia coli (strain K12)) (P10408 whole entry): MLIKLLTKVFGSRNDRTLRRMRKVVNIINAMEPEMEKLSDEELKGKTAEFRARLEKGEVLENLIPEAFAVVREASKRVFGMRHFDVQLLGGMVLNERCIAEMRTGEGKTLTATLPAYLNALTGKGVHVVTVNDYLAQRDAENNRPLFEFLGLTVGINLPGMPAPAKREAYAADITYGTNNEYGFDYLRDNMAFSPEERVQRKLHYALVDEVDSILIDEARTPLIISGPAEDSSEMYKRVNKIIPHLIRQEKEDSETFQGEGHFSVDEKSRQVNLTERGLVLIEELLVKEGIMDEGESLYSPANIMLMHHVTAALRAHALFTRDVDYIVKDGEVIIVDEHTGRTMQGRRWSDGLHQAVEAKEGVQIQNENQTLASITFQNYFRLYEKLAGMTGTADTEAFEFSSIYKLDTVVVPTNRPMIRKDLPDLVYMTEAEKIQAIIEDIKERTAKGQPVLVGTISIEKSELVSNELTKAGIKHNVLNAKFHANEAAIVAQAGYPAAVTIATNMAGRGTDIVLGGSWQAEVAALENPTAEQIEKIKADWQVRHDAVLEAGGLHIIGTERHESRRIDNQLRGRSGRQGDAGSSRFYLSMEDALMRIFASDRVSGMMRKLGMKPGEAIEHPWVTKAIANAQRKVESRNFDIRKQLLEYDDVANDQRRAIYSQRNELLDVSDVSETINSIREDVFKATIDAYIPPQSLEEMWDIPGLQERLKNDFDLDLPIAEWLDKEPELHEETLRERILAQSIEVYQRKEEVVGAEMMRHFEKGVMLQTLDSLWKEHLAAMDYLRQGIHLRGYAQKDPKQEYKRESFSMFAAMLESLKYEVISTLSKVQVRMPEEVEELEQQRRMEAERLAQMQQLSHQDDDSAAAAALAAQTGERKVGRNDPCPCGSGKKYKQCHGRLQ

Structure (SMILES): COCC(=O)N1Cc2cnc(Cc3ccc(OC)cc3)nc2C1
- Percent Effect [1]: -5.39%
- Percent Effect [2]: 5.48%
- Percent Effect [3]: -2.68%
- Percent Effect [4]: -3.21%
- Percent Effect [5]: 0.392%
- Percent Effect [6]: 3.64%
- Percent Effect [7]: 10.3%
- Percent Effect [8]: 1.33%
- Percent Effect [9]: 8.6%
- Percent Effect [10]: 15%
- Percent Effect [11]: -4.76%

Structure (SMILES): Cc1cccc(NC2CCN(C(=O)Nc3cc(F)cc(F)c3)CC2)n1
- Percent Effect [1]: -9.91%
- Percent Effect [2]: 7.59%
- Percent Effect [3]: -1.53%
- Percent Effect [4]: 14.7%
- Percent Effect [5]: 12.4%
- Percent Effect [6]: -4.18%
- Percent Effect [7]: 4.34%
- Percent Effect [8]: 27.7%
- Percent Effect [9]: -0.493%
- Percent Effect [10]: 13.9%
- Percent Effect [11]: -7.84%

Structure (SMILES): CC(C)NC(=O)[C@H]1C[C@@H]2[C@@H](C1)OCCN2Cc1cnn(C)c1
- Percent Effect [1]: -3.53%
- Percent Effect [2]: 0%
- Percent Effect [3]: 4.75%
- Percent Effect [4]: 2.29%
- Percent Effect [5]: -5.6%
- Percent Effect [6]: -50%
- Percent Effect [7]: 4.44%
- Percent Effect [8]: -6.54%
- Percent Effect [9]: 3.12%
- Percent Effect [10]: 10%
- Percent Effect [11]: -4.52%

Structure (SMILES): Cc1ccc(CN2CCc3ncnc(-c4ccc(F)cc4)c3CC2)o1
- Percent Effect [1]: -0.438%
- Percent Effect [2]: 5.33%
- Percent Effect [3]: 3.65%
- Percent Effect [4]: 4.4%
- Percent Effect [5]: -1.93%
- Percent Effect [6]: -50.4%
- Percent Effect [7]: 12.5%
- Percent Effect [8]: -0.337%
- Percent Effect [9]: 1.04%
- Percent Effect [10]: 12.5%
- Percent Effect [11]: -9.77%

Structure (SMILES): CCN1Cc2c(C(=O)NCC3CC3)ncn2-c2ccccc2S1(=O)=O
- Percent Effect [1]: 3.87%
- Percent Effect [2]: -5.48%
- Percent Effect [3]: -3.01%
- Percent Effect [4]: 4.85%
- Percent Effect [5]: 3.37%
- Percent Effect [6]: -0.399%
- Percent Effect [7]: 16%
- Percent Effect [8]: -1.54%
- Percent Effect [9]: 0%
- Percent Effect [10]: 18.5%
- Percent Effect [11]: -2.17%

Structure (SMILES): O=C(N1CCCC1)N1CCc2ncnc(C3CCOC3)c2CC1 (stereo not given)
- Percent Effect [1]: 2.86%
- Percent Effect [2]: -2.67%
- Percent Effect [3]: 9.11%
- Percent Effect [4]: 2.99%
- Percent Effect [5]: -0.591%
- Percent Effect [6]: 3.5%
- Percent Effect [7]: 7.14%
- Percent Effect [8]: 3.4%
- Percent Effect [9]: 3.19%
- Percent Effect [10]: -1.28%
- Percent Effect [11]: -1.1%

Structure (SMILES): CC1CCN(c2ncc3c(n2)CN(c2ccccc2)C3=O)CC1
- Percent Effect [1]: -5.32%
- Percent Effect [2]: 5.2%
- Percent Effect [3]: -0.285%
- Percent Effect [4]: 2.67%
- Percent Effect [5]: -5.8%
- Percent Effect [6]: -30.3%
- Percent Effect [7]: -5.82%
- Percent Effect [8]: -2.62%
- Percent Effect [9]: 2.15%
- Percent Effect [10]: 11.1%
- Percent Effect [11]: 5.77%

Structure (SMILES): CCCN1CCN(C(=O)c2cnccn2)[C@H]2CS(=O)(=O)C[C@H]21
- Percent Effect [1]: -2.77%
- Percent Effect [2]: 2.7%
- Percent Effect [3]: -5.74%
- Percent Effect [4]: 30.7%
- Percent Effect [5]: 3.86%
- Percent Effect [6]: 2.38%
- Percent Effect [7]: 2.93%
- Percent Effect [8]: 6.26%
- Percent Effect [9]: 4.76%
- Percent Effect [10]: 12.2%
- Percent Effect [11]: -5.99%

Structure (SMILES): O=C(c1nn(-c2ccccc2F)cc1O)N1CCCC1
- Percent Effect [1]: -5%
- Percent Effect [2]: -10.8%
- Percent Effect [3]: -2.23%
- Percent Effect [4]: 3.15%
- Percent Effect [5]: -3.62%
- Percent Effect [6]: -0.185%
- Percent Effect [7]: -6.1%
- Percent Effect [8]: 5.03%
- Percent Effect [9]: -6.93%
- Percent Effect [10]: -8.54%
- Percent Effect [11]: 4.21%

Structure (SMILES): CC(C)c1nc(C2CCCN(C(=O)c3ccc4[nH]cnc4c3)C2)no1 (stereo not given)
- Percent Effect [1]: -9.93%
- Percent Effect [2]: 18.2%
- Percent Effect [3]: -3.37%
- Percent Effect [4]: 3.45%
- Percent Effect [5]: 5.97%
- Percent Effect [6]: -5.26%
- Percent Effect [7]: 12.5%
- Percent Effect [8]: 10.7%
- Percent Effect [9]: 5.71%
- Percent Effect [10]: 2.35%
- Percent Effect [11]: -15.3%
